Rows were chosen to be rich in hits. Some 3.4% of all compounds tested hit in one or more screens of this group.
Sm TGR block: qHTS Assay for the Inhibitors of Schistosoma Mansoni Peroxiredoxins; Schistosoma mansoni thioredoxin glutathione reductase (TGR), Q962Y6; purified TGR, DTNB reduction, TNB absorbance 405 nm; Potency, µM (doses to about 114 µM), for inactives: at the top dose activity change, negative = inhibition, actives largely listed as inhibitors; 360,000 tested, 3% active; AID 485364, 2010; further: nearly all actives have a fitted effect of over 60% in size
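TGR 20 nM + NADPH 100 uM (dispensed conc.), cpd preinc 15 min RT; start with NADPH (500 uM addition) then DTNB (15 mM addition). Kinetic TNB absorbance, 405 nm filter. Four-parameter Hill fit across titration.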
RE007 growth inh: qHTS Assay for Inhibitors of the HIV-1 protein Vpr; 360,000 tested, 0.21% active; S. pombe RE007 Vpr strain, BacTiter-Glo ATP luminescence, 24 h; Potency, µM (doses to about 92.2 µM), for inactives: at the highest dose activity change, negative = less growth, actives largely listed as inhibitors; AID 651644, 2012; active means well fitted falling curve with a large enough effect; inconclusive means small, poorly fitted or top-dose-only effect; inactive means no such curve, though single readings can be large or run the other way; further: nearly all actives have a fitted effect of over 50% in size
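Fission yeast RE007 carrying one integrated HIV-1 vpr copy, seeded at OD 0.01 in PMG+AL medium with 23 nL pinned compound. Grown 24 h at 30 degrees; viability read by BacTiter-Glo luminescence after 5 min.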
AmpC inh no detg: qHTS Inhibitors of AmpC Beta-Lactamase (assay without detergent); AID 485341, 2010; Potency, µM (highest dose often 57.1 µM), for inactives: at the top dose activity change, negative = inhibition, most hits filed as inhibitors; 330,000 tested, 0.52% active; AmpC nitrocefin hydrolysis, absorbance 480 nm, 0.0001% Triton;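 further: plate controls were no compound for no effect and no enzyme for full effect; nearly all actives have a fitted effect of over 20% in size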
Target sequence (P00811 whole entry, looked up): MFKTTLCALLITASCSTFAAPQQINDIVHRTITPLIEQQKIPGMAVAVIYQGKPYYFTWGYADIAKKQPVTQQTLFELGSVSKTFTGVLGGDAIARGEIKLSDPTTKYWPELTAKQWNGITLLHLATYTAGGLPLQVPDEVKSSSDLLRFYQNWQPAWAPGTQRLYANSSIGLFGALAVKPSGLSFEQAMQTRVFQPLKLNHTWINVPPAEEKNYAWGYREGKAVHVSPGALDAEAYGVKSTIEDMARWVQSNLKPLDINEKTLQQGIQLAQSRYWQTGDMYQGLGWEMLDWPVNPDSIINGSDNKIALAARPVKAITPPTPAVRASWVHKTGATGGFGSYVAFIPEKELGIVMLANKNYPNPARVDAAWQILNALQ
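20 mM phosphate pH 7.0 + 0.01% (detergent screen) or 0.0001% Triton X-100; 5.3 nM AmpC reagent; cpd preinc 15 min RT; nitrocefin (800 uM stock) to start; A480 q20 s × 4 min; Activity was normalised to no-enzyme and no-compound control wells.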
FBPA Giardia inh: qHTS Assay for Inhibitors of Fructose-1,6-bisphosphate Aldolase from Giardia Lamblia; A8B2U2; purified Giardia FBPA; Potency, µM (series often up to 59.6 µM), inactives show at the top dose activity, negative = inhibition, actives largely listed as inhibitors; 290,000 tested, 0.71% active; AID 2451, 2010; further: nearly all actives have a fitted effect of over 55% in size
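40 nM FBPA preincubated 10 min at RT with compound (up to 57.5 uM final), then substrate plus GAPDH/TPI/NAD/arsenate coupling and diaphorase/resazurin added. Fluorescence read after 20 min at RT, 525/598 nm.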
AmpC inh detg: qHTS Inhibitors of AmpC Beta-Lactamase (assay with detergent); 370,000 tested, 0.041% active; P00811; Potency, µM (titrated, usually from 114 µM), for the others: at the highest dose activity change, negative = inhibition, most hits filed as inhibitors; AID 485294, 2010; AmpC hydrolysis of nitrocefin, absorbance 480 nm, 0.01% Triton;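 further: 0% = no-compound wells and -100% = no-enzyme wells; nearly all actives have a fitted effect of over 25% in size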
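AmpC (5.3 nM in the dispensed reagent) in 20 mM phosphate pH 7.0 with 0.01% (detergent screen) or 0.0001% Triton X-100 was preincubated with compounds for 15 min at room temperature. Nitrocefin was then added from an 800 uM solution, and hydrolysis was followed at 480 nm.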
* = called active by the depositor; ? = inconclusive; . = no result given; ! = a repeat was not active; [ ] = remark or other dose. Unless noted, the call rests on the fitted dose curve; in most records, active means well fitted curve in the direction sought with a large enough effect; inconclusive means small, poorly fitted or top-dose-only effect, or another doubt; inactive means no such curve, though single readings can be large; an effect the other way counts as inactive or inconclusive. Unless noted, on the % scale 0 is the no-effect control and ±100 the full control effect; potency means the concentration at half of the fitted maximal effect.

SMILES	Sm TGR block	RE007 growth inh	AmpC inh no detg	FBPA Giardia inh	AmpC inh detg
CCN(c1cccc(C)c1)S(=O)(=O)c1nnc(NC(=O)c2ccco2)s1	25µM*	2%	-32%	-21%	-4%
COc1ccccc1C(=O)NC(CCSC)C(=O)OCC(=O)NC(=O)NCc1ccco1 (stereo not given)	1%[11.4 µM]	5%	-16%	2%	-6%
O=c1oc2ccccc2cc1-c1nc2c(s1)CCc1ccccc1-2	?	-19%	?	7.9µM*	-16%
Cc1ccc(/C=N/Nc2ccc3ccccc3n2)o1	-34%	10%	-1%	-21%	2%
CC(=O)c1cc2c(cc1N/C(=N/S(=O)(=O)c1ccc(Cl)cc1)c1ccc(F)cc1)OCO2	-10%	.	.	.	1%
COc1ccc(N2C(=O)CC(N3CCC(n4c(=O)[nH]c5ccccc54)CC3)C2=O)cc1 (stereo not given)	35µM*	28µM*	33%	1%	-4%
COc1cccc(NC(=O)CCC2CCN(C(=O)C(OC)c3ccccc3)CC2)c1 (stereo not given)	.	19%	.	.	.
Cc1cc(=O)[nH]c(N/N=C/C=C/c2ccccc2)n1	-9%	11%	-18%	?	-6%
Cc1oc(-c2ccccc2)nc1CS(=O)CC(=O)N1CCc2ccccc2C1 (stereo not given)	3.2µM*	-13%	29%	-21%	-19%
CCc1ccc(-c2nc(CS(=O)CC(=O)NC3CCCCCC3)c(C)o2)cc1 (stereo not given)	7.9µM*	2%	101%	.	3%
CCCS(=O)(=O)c1nc(S(=O)(=O)c2ccc(C)cc2)c(N2CCC(O)CC2)s1	-6%	-7%	63%	.	-10%
CCOP(=O)(OCC)C(NS(=O)(=O)c1ccccc1)C(Cl)(Cl)Cl (stereo not given)	14µM*	11%	41%	-10%	-6%
COc1ccc(C(=O)NCC(c2ccco2)S(=O)(=O)c2cccs2)cc1OC (stereo not given)	1.3µM*	.	.	.	4%
CCCS(=O)(=O)c1ncc(Cl)c(C(=O)N(Cc2ccccc2)Cc2ccco2)n1	5µM*	.	.	.	-9%
CCCC(=O)NC(Oc1ccc(Cl)cc1Cl)C(Cl)(Cl)Cl (stereo not given)	32µM*	12%	-25%	0%	-3%
O=C(O)C1=C[C@H](c2ccccc2)C[C@H](OCc2ccc(CO)cc2)O1	?	-5%	-22%	5%	11%
O=C(O)c1cccc(N2C(=O)C=CC2=O)c1	.	0%	.	.	.
O=C(O)c1ccccc1C(=O)OCCc1cc2ccccc2c(=O)o1	-13%	2%	-16%	.	4%
COc1cc(C2NC(C(=O)O)Cc3c2[nH]c2ccccc32)cc(OC)c1OC (stereo not given)	15%	5%	2%	?	2%
COc1ccc(Cn2c(N)c(C(=O)NCc3ccco3)c3nc4ccccc4nc32)cc1	-36%	20%	-1%	-23%	0%
COc1ccccc1N1C(=O)CC(Nc2ccc(N3CCOCC3)cc2)C1=O (stereo not given)	20µM*	-12%	1%	?	-11%
CC(=Nc1ccc(C)cc1)c1sc2ccccc2c1O	5%	-21%	7.9µM*	1%	1%
NC1(C(=O)O)CC(C(=O)O)C1 (stereo not given)	.	.	.	5.6µM*!	.
CCOC(=O)c1[nH]c(=O)[nH]c1COC(=O)c1cc2ccccc2o1	4.5µM*	21%	-22%	-7%	-4%
Cc1cc(C)cc(NC(=O)C2C3C=CC(O3)C2C(=O)O)c1 (stereo not given)	-34%	4%	-11%	-4%	3%
SMILES	Sm TGR block	RE007 growth inh	AmpC inh no detg	FBPA Giardia inh	AmpC inh detg
Cc1onc(-c2ccccc2)c1C(=O)N/N=C/c1cccs1	-3%	2%	-34%	?	1%
CC1(C)Cc2c(c(N3CCOCC3)nc3sc4c(NCc5ccco5)nnnc4c23)CS1	40µM*	19%	-36%	-10%	-11%
CCCN1C(=O)S/C(=C\c2ccc(N3CCOCC3)o2)C1=O	8.9µM*	-13%	35%	?	10%
Cc1[nH][nH]c(=O)c1C(c1ccc(Br)cc1)c1c(C)[nH][nH]c1=O	?	1%	-33%	-23%	5%
CN1CCN(C=Nc2nc3ccccc3nc2N2CCCC2)CC1	32µM*	-17%	-1%[2.29 µM]	-7%	-10%
COc1ccc(-c2nn(-c3ccccc3)cc2CNC[C@H]2O[C@@H](n3cnc(C(N)=O)n3)[C@H](O)[C@@H]2O)cc1	.	13%	.	.	.
CN(CC1CCOCC1)C(=O)CC1C(=O)NCCN1CC(c1ccccc1)c1ccccc1 (stereo not given)	?	4%	83%	.	-1%
O=C(CCl)Nc1cccc(Oc2ccccc2)c1	11µM*	54%	-50%	-8%	-14%
O=C(CCS(=O)(=O)c1ccc(Br)cc1)Nc1ccc(F)cc1F	-27%	.	.	.	-7%
CCN(C[C@H]1N[C@@](CC)(C(=O)OC)[C@H]2C(=O)N(C)C(=O)[C@@H]12)C(=O)Nc1ccc(C(F)(F)F)cc1	.	0%	-13%	.	.
Cc1nc(SC2CC(=O)N(c3ccccc3)C2=O)nc2c1CCCC2 (stereo not given)	-23%	-11%	-7%	1%	-4%
CN(C)S(=O)(=O)c1ccc(C(=O)NCCc2ccco2)cc1	-25%	-16%	-1%	7%	-4%
Nc1cc2c(cc1O)CCCC2	40µM*	3%	-57%	?	-1%
O=C(NC(=S)Nc1ccc(N2CCCCC2)c(Cl)c1)c1ccc2c(c1)OCCO2	0%	-12%	-34%	-5%	4%
CN(CC(=O)Nc1cc(S(=O)(=O)N2CCCC2)ccc1Cl)Cc1ccc2c(c1)OCO2	-17%	5%	0%	.	-9%
Oc1ccc(NCc2ccc(OCc3ccccc3)cc2)cc1	7.1µM*	-10%	-35%	?	-2%
CCOc1ccc(N2C(=O)CC(Sc3nnnn3-c3ccccc3)C2=O)cc1 (stereo not given)	10µM*	32µM*	3%	6%	-14%
COc1ccccc1CNC(=O)c1cc(C(C)=O)c[nH]1	8%	7%	-8%	1%	-5%
Cc1cc(C)cc(NC(=O)Cn2c(-c3cncs3)nc3ccccc32)c1	-9%	.	.	.	-9%
CCN(CC)c1ccc(C(=C2C=CC(=[N+](CC)CC)C=C2)c2ccccc2)cc1	.	4.5µM*	.	18µM*	.
COc1ccccc1CCNC(=O)C(=O)NCC(c1ccco1)S(=O)(=O)c1ccccc1 (stereo not given)	35µM*	.	.	.	4%
CC1OC(CC(=O)O)CC2=C1C(=O)c1c(O)cccc1C2=O (stereo not given)	.	1.6µM*	.	.	.
